In all, about 33,000 sequences were measured (“E-score (dimensionless, -0.5 to 0.5)”: median about -0.058, highest 2% from about 0.35 on). This is one part of a sample in which the highest values are shown more often than they occur.
system: MvaT; experiment: PBM 8-mer E-score (mean of HK and ME arrays) (E-score (dimensionless, -0.5 to 0.5)); higher = stronger relative binding preference
Method in brief: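 Full-length P. aeruginosa MvaT, with glutathione S-transferase fused to its N-terminus (cloned into pTH6838 by isothermal assembly), was tested by protein binding microarray using a previously described protocol. Two universal double-stranded 60-mer arrays (ME and HK) were used, each with a constant 25-mer primer region and a variable 35-mer region covering all 8-mers. The rank-based 8-mer E-score (-0.5 to 0.5) is the mean of the two arrays, parsed with a custom Python script.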

Sequence	PBM 8-mer E-score
ATTATTCC	0.341
CTACGATC	0.0594
GGATTATA	0.32
ATTAAGAG	0.297
TCCCACAA	0.0216
AACTATTC	0.255
AAATTACC	0.212
CTTTATTA	0.402
GACAAATA	0.297
AAATTACT	0.308
GCTGCCAA	-0.0483
ATCATAAT	0.245
TCTTATCA	0.177
TAAATAAA	0.421
AACAAAAT	0.35
AGTATTAT	0.42
GTAATGAC	-0.00906
GCAATTAA	0.324
GAATATGA	0.19
AATTATAC	0.342
CTGTTAAC	0.141
CTATTAAG	0.17
CATTTATC	0.241

Sequence	PBM 8-mer E-score
ACAATCAC	0.00599
GAGCAAAC	-0.0867
ATAACTGG	0.213
CCGCACGG	-0.212
AAAGTATC	0.211
AGTACAGG	0.0418
CTATACAG	0.00215
GACCTTGA	-0.138
CCGGCCTA	-0.174
GAAACAGA	-0.0327
AATCAATT	0.246
TAGTCACA	0.0578
ATAAAATG	0.249
ATTTACTC	0.0973
GATTTTTA	0.133
ATAAACTA	0.356
AACAATTG	0.217
AGTTTATC	0.144
TCCATCAA	-0.032
CATTACAA	0.166
GAGCGTAC	-0.233
GATTCAGA	-0.0136
GCGATTCC	-0.0999

Sequence	PBM 8-mer E-score
CGATAATA	0.301
AGCCTATA	0.179
GAAATTAC	0.247
ATTTATAA	0.459
AAATTAAC	0.27
ATATATCA	0.427
ATTAAAAT	0.29
AGTATACA	0.321
ATTAAACA	0.391
CAAATTTA	0.22
TTGAGAAA	0.135
GAGTTAAA	0.25
TATAATCA	0.389
AAAAGAGA	0.103
AGAAACGG	-0.0989
ATACATAT	0.394
ATCATAAG	0.161
CTCCGGTA	-0.227
AATTATTG	0.351
GTTAAGTA	0.203
ATAATAGG	0.291
AATTATCT	0.296
GTTAATGA	0.264

Sequence	PBM 8-mer E-score
CGCAACCC	-0.0943
TGTAATAA	0.399
CTAAAATA	0.353
GGGTATTA	0.288
ATTAGCAC	0.0511
CTCTCTAC	-0.0519
ACCCGGGA	-0.218
AGTAGACA	-0.00875
AGAATAAA	0.255
GCGGGGAA	-0.103
GTATAAAA	0.216
AACAACTT	0.358
ATCTATAC	0.138
GGGCTCCA	-0.168
AGCGCGAT	-0.196
ATTTAACA	0.376
AATGACCG	-0.00123
GCTCACAC	-0.19
AACTAATG	0.312
CTTAAAAG	0.166
AATTTGGC	0.161
GACTATTA	0.305
GTTTATCA	0.19

Sequence	PBM 8-mer E-score
CTATTATA	0.44
GATTTAAC	0.245
AGGACGGA	-0.0832
CATTATGA	0.214
AGTAAAAT	0.308
ATGTATAA	0.35
ATATACTA	0.422
ACTAACTC	0.118
TAATTGTA	0.305
AAGTATAC	0.338
GTAAATCA	0.189
AATACTAA	0.356
CCGGCGCA	-0.0431
CGCACCCG	-0.242
CATACAAA	0.206
GCGTGAAC	-0.168
AACTTTAT	0.357
AAAACCTT	0.103
CTAATAAC	0.326
AATATTAT	0.445
CTCGTAAG	-0.0264
AACTAAAG	0.202
CCCGGGCG	-0.302

Sequence	PBM 8-mer E-score
TACAAATA	0.355
ACCTTATA	0.266
ATACCAAG	-0.0486
AAGTAATC	0.186
AAAATACC	0.265
GATATCAC	0.119
TACTCCAA	0.097
CCTTATTA	0.292
ATTCTTGA	0.0466
CTCATATA	0.324
AGAGGCGC	-0.328
CAATATTA	0.373
CATATAAC	0.415
GGCATATA	0.217
CCATATTA	0.353
ATTTATTC	0.295
AAGAATTA	0.295
GATAATGC	0.151
CCACGACA	0.011
CGCGATAA	0.143
GCAGTATA	0.287
AGTATAGG	0.0335
CAATTACA	0.288

Source: the supplement of paper PMC4466236
